KCNH2 3.1 inh: inhibitors of human KCNH2 3.1 potassium channel isoform | AID 720553 | activity change, % (tested at about 1.8 µM) | U2OS KCNH2 3.1, thallium flux FluxOr; hits give low values | 340,000 tested, 0.95% active;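 active means maximum activity change below -70%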;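 further: thallium influx rate constant from kinetic fluorescence after stimulation buffer; on the % scale 0 is the no-effect control and ±100 the full control effect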
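Virally transduced U2OS (3.1 isoform, 4 h infection in dark at RT) → overnight 37 C → FluxOr + Red40 in HBSS/HEPES, 45 min → stimulation buffer, 2 min kinetic read → rate constant vs DMSO controls.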
hERG WT inh: inhibitors of human wildtype KCNH2 potassium channel; activity change, % at 1.84 µM; 340,000 tested, 0.37% active; U2OS, BacMam KCNH2, thallium flux FluxOr; hits give low values;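 active means maximum activity change below -70%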; further: on the % scale 0 is the no-effect control and ±100 the full control effect
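U2OS cells transduced with wild-type KCNH2 virus are loaded with FluxOr dye for 45 min, and thallium flux is measured in kinetic reads before and after stimulation buffer. Rate constants are normalized to DMSO controls.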
12-LOX inh: blocks human arachidonate 12S-lipoxygenase. P18054. purified 12hLO, xylenol orange hydroperoxide absorbance. Potency, µM (highest dose often 108 µM), for inactives: at the top dose activity change, negative = inhibition, hits mostly inhibitors. 580,000 tested, 1.1% active; active means well fitted inhibition curve with a large enough effect; further: potency means the concentration at half of the fitted maximal effect; on the % scale 0 is the no-effect control and ±100 the full control effect
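Purified human 12hLO at 150 nM in 25 mM Hepes, 0.01% Triton X-100, pH 7.0, preincubated 15 min at room temperature with compound. Reaction started with 40 uM arachidonic acid, 30 min at room temperature. Hydroperoxide measured by Fe-xylenol orange, 573/405 nm absorbance ratio.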
LDHA block: blocks human lactate dehydrogenase A. P00338. purified LDHA, NADH/diaphorase-resazurin fluorescence; hits give low values. activity change, % (values are at about 110 or 230 µM). 480,000 tested, 0.15% active. AID 1347041; in the data active means activity change below about -30%;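 further: plate controls were DMSO wells for no effect and wells without enzyme for full effect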
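Remaining NADH was detected by diaphorase (0.133 mg/mL) converting 37 µM resazurin to fluorescent resorufin, read at 0 and 20 minutes. The preceding 5-minute room-temperature reaction used 2 nM LDHA, 0.2 mM sodium pyruvate and 0.06 mM NADH at pH 7.4.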
ClpP mod: qHTS Assay for Activators of ClpP; 340,000 tested, 1.9% active; Potency, µM (titrated, usually from 57.5 µM), inactives show top-dose activity change, negative = active; purified B. subtilis ClpP, FRET peptide cleavage, 20 min; active means well fitted falling curve with a large enough effect; further: potency means the concentration at half of the fitted maximal effect; the source files actives as falling curves though it sought activators and does not explain the sign; nearly all actives have a fitted effect of over 65% in size
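ClpP 10 microg/mL final, pH 8 Tris/KCl buffer with BSA, glycerol, Tween-20; compound pinned in; FRET-FV substrate; RT 20 min; Ex320/Em430; ΔFRET vs ADEP 5.8 microM, DMSO, no enzyme.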
BCR signal inh: inhibitors of chronic active B-cell receptor signaling | ABC-DLBCL IkBa-CBG/CBR reporter, luminescence ratio, 4 h | Potency, µM (top dose mostly 46.1 µM), for inactives: at the top dose activity change, negative = inhibition, usual class: inhibitors | 340,000 tested, 0.05% active; active means well fitted inhibition curve with a large enough effect in the signal ratio, with a control signal flat, not every such curve was filed as active; the % refers to the signal ratio;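 further: potency means the concentration at half of the fitted maximal effect; plate controls were basal doxycycline-induced cells for no effect and cells given 10 µM MG132 for full effect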
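Concentration-response series (up to 46 uM) were applied to TMD8 dual-reporter cells for 4 h at 37C with doxycycline. Green/red ratio, after filter-overlap correction, defined %Activity; red signal alone was normalised to basal cells and zero luminescence.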
Numbers without * were called inactive; ! = not active in a repeat; [ ] = remark or other dose. Compounds with a hit are over-represented: about 3% of the library has one in this group of screens.

For Cc1ccc2nc(-c3ccccc3)cn2c1 the results were KCNH2 3.1 inh -5, hERG WT inh 17, 12-LOX inh inconclusive, LDHA block 1, ClpP mod 14µM* and BCR signal inh inconclusive.
For O=C(CN1CCCC(c2nc3ccccc3o2)C1)NC(=O)NC1CC1 (stereo not drawn) the results were 12-LOX inh 45% and LDHA block -6.
`COc1ccc(NS(=O)(=O)c2cc(-c3cnc(C)o3)ccc2C)cc1OC` gave 12-LOX inh inconclusive and LDHA block 7.
Cc1cccc(C)c1NC(=O)CN1C(=O)NC(c2ccccc2Cl)C2=C1COC2=O (stereo not drawn) was read as 12-LOX inh 5%.
Screening Cc1ccc(OCCNCc2ccccc2)c(C)c1 returned KCNH2 3.1 inh -3, hERG WT inh -2, 12-LOX inh inconclusive, LDHA block -15, ClpP mod 0% and BCR signal inh inconclusive.
Cn1c(Br)nc2c1c(=O)n(Cc1ccccc1Cl)c(=O)n2C was read as 12-LOX inh 0% and LDHA block 2.
Screening Cc1ccc(C2=NN(c3nc(C)cs3)C(c3ccccc3F)C2)cc1 (stereo not drawn) returned 12-LOX inh inconclusive and LDHA block 8.
For CCOC(=O)C1CCCN(C(=O)/C=C/c2cccc([N+](=O)[O-])c2)C1 (stereo not drawn) the results were KCNH2 3.1 inh -3, hERG WT inh -5, 12-LOX inh 69%, LDHA block -8, ClpP mod 25µM* and BCR signal inh -5%.
Screening CCc1nnc(NS(=O)(=O)c2ccc(NC(=S)NC(=O)/C=C/c3ccc([N+](=O)[O-])cc3)cc2)s1 returned KCNH2 3.1 inh 12, hERG WT inh 2, 12-LOX inh inconclusive, LDHA block -2, ClpP mod 1% and BCR signal inh -5%.
Screening FC(F)(F)c1cccc(-n2cccc2/C=N/n2cnnc2)c1 returned KCNH2 3.1 inh -1, hERG WT inh -8, 12-LOX inh 14µM*, LDHA block -14, ClpP mod 0% and BCR signal inh -4%.
For CCCCc1c(C)c2ccc(OC)c(/C(C)=N\O)c2oc1=O the results were KCNH2 3.1 inh 3, hERG WT inh 12, 12-LOX inh -7%, LDHA block -5, ClpP mod 8.9µM* and BCR signal inh 7%.
Screening COc1ccc(NC(=O)CSc2nnc(-c3ccc(C)cc3)c(=O)[nH]2)cc1 returned 12-LOX inh -29% and LDHA block 4.
`COCC(=O)NCCNc1nc2ccc(C)cc2cc1C` gave KCNH2 3.1 inh -1, hERG WT inh -16, 12-LOX inh -23%, LDHA block -2, ClpP mod 28µM* and BCR signal inh inconclusive.
`CC1Cc2ccccc2N1C(=O)COc1nc2ccccc2nc1N1CCOCC1` (stereo not drawn) gave KCNH2 3.1 inh 0, hERG WT inh -10, 12-LOX inh inconclusive, LDHA block -1, ClpP mod 28µM* and BCR signal inh 2%.
COc1ccc(-n2nnnc2C(C2CC2)N2CCN(C/C=C/c3ccccc3)CC2)cc1 (stereo not drawn) was read as 12-LOX inh 40µM*, LDHA block -3 and ClpP mod 1%.
